Source: PubChem BioAssay
Peg3 promoter: Peg3 promoter-driven luciferase inhibitors, primary screen, cell-based, HeLa, luciferase luminescence. 360,000 tested, 1.7% active. HeLa PEG-Prom luciferase reporter, overnight. inhibition, % at 20 µM;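 active = inhibition of at least 50% at 20 µM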
ABHD5-PLIN5 inh: ABHD5-PLIN5 interaction inhibitors, primary screen, cell lysate, split luciferase complementation, luminescence | inhibition, % at 4 µM | 360,000 tested, 0.78% active | Split G. princeps luciferase complementation, 4 h;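 active = inhibition above the mean inhibition across every tested compound plus 3 SD, cut at about 22% in these data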;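 note: 0% = DMSO only wells and the 100% control is not disclosed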
Target sequence (Q00G26 whole entry, looked up): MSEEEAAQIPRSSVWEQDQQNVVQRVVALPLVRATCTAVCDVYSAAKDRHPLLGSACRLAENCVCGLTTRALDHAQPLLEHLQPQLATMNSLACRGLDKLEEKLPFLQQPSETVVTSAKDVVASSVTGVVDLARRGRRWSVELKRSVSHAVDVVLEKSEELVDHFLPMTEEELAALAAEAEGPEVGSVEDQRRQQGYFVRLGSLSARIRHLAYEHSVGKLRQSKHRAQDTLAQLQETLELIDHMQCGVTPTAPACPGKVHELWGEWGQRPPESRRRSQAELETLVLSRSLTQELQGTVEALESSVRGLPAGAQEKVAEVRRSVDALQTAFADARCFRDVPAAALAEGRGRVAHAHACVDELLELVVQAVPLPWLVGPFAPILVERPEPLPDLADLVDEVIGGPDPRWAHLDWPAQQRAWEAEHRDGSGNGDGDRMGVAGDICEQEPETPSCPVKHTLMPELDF
Target sequence (Q8WTS1 whole entry, looked up): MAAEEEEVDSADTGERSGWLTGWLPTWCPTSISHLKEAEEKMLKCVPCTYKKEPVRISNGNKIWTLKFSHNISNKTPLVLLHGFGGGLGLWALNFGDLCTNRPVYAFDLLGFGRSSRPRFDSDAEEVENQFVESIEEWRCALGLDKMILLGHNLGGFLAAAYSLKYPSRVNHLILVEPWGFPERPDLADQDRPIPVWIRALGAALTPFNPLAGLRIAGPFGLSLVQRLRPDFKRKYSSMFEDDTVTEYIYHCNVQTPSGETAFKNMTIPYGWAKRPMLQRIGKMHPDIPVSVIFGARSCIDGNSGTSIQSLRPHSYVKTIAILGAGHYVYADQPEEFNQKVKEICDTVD
HIF-2a block: HIF-2a reporter inhibitors, primary screen, luminescence, 786-0 RCC cells | 786-0 RCC cells HIF-2a reporter, luciferase luminescence, overnight | inhibition, % at 18.8 µM | 360,000 tested, 0.72% active | AID 624352, 2012;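 active = inhibition of the luminescence signal of 40% or more relative to plate controls, in a single-dose primary screen at 18.75 µM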
KKLEB tox: cytotoxicity in KKLEB CF airway cells, primary screen, cytotoxicity control for CF NF-kB inhibitor project, cell-based, uHTS, fluorescence assay plates; 360,000 tested, 0.36% active; KKLEB CF airway cells viability, ATPlite luminescence, overnight; hits give low values; cells stimulated with P. aeruginosa culture filtrate; activity change (cytotoxicity), % at 5 µM;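 active = corrected activity change at or below -50% at 5 µM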
CF NFkB inh: inhibitors of PAF-induced NF-kB signaling, primary screen, cell-based, GFP fluorescence, uHTS; KKLEB NF-kB-GFP reporter, GFP fluorescence overnight; inhibition, % at 5 µM; 360,000 tested, 0.86% active; AID 588850, 2011;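 active = at least 50% inhibition at 5 µM, scaled per plate between neutral and stimulator controls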;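 note: PAF is a Pseudomonas aeruginosa culture filtrate used as stimulus; plate controls were PAF-stimulated DMSO wells for no effect and unstimulated DMSO wells for full effect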
MITF TRPM1 inh: inhibitors of MITF-dependent TRPM1 promoter reporter, primary screen, cell-based, SK-MEL-5, single point, luciferase | SK-MEL-5 TRPM1 promoter luciferase, 24 h | inhibition, % at 12.5 µM | 330,000 tested, 0.83% active | AID 488899, 2010;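 active = mean inhibition across replicates of 60% or more, whatever share of single replicates reaches that level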
* marks the source's active call; other numbers are inactive results. The list is not random: actives were taken first. Their share in the collection is about 3.1%.

What do the screens show for `CCN(CC)c1ccc(C2NC(=O)c3ccccc3N2)cc1` (centres undefined)?
Peg3 promoter: 36; ABHD5-PLIN5 inh: -2; HIF-2a block: 4; KKLEB tox: -80*; CF NFkB inh: -11; MITF TRPM1 inh: 58

Results for O=C(Nc1ccc2c(c1)OCCO2)c1ccccc1Cl ?
Peg3 promoter: -188; ABHD5-PLIN5 inh: -4; HIF-2a block: -207; KKLEB tox: -21; CF NFkB inh: 0

What do the screens show for `O=C(NC1CCCC1)C1CCC(CNS(=O)(=O)c2cccs2)CC1` (centres undefined)?
Peg3 promoter: 6; ABHD5-PLIN5 inh: 0; HIF-2a block: -2; KKLEB tox: -5; CF NFkB inh: -2; MITF TRPM1 inh: -14

Results for CCOc1ccc(S(=O)(=O)NCCC(=O)Nc2nnc(C)s2)cc1 ?
Peg3 promoter: 0; ABHD5-PLIN5 inh: 8; HIF-2a block: 3; KKLEB tox: 4; CF NFkB inh: -6; MITF TRPM1 inh: 18

Results for O=C1N[C@@H](Cc2cn(S(=O)(=O)c3ccccc3)c3ccccc23)C(=O)N[C@H]1Cc1ccccc1 ?
Peg3 promoter: -1; ABHD5-PLIN5 inh: -7; HIF-2a block: 9; KKLEB tox: -6; CF NFkB inh: 5; MITF TRPM1 inh: 4

How did CC(C)CC1NC(=O)N(CC(=O)N2c3ccccc3NC(=O)C2(C)C)C1=O (centres undefined) do in these assays?
Peg3 promoter: 11; ABHD5-PLIN5 inh: -1; HIF-2a block: 20; KKLEB tox: 6; CF NFkB inh: 17; MITF TRPM1 inh: 13

What do the screens show for `CC[C@@H](C)[C@@H]1CN([C@@H](CN2CCC[C@H]2CN2C(N)=NC[C@H]2C(C)C)C(C)C)C(=N)N1CCCC1CCCC1`?
Peg3 promoter: -6; ABHD5-PLIN5 inh: 16; HIF-2a block: 0; KKLEB tox: -7; CF NFkB inh: 3; MITF TRPM1 inh: -1

How did CCN1CCN(c2cc(N3CCN(C(=O)c4ccco4)CC3)c3c4c(onc24)-c2ccccc2C3=O)CC1 do in these assays?
Peg3 promoter: 30; ABHD5-PLIN5 inh: 13; HIF-2a block: 12; KKLEB tox: 17; CF NFkB inh: 15; MITF TRPM1 inh: 89*

Results for COC(=O)C1=C(C)N(Cc2ccccc2)C(=NCc2cccc(Cl)c2)N[C@H]1c1cccc(F)c1 ?
Peg3 promoter: 104*; ABHD5-PLIN5 inh: 6; HIF-2a block: 2; KKLEB tox: -53*; CF NFkB inh: 60*; MITF TRPM1 inh: 95*

How did C[C@H](CO)N1C[C@H](C)[C@H](CN(C)CC2CCCCC2)Oc2ccc(NS(=O)(=O)c3ccc(F)cc3)cc2CC1=O do in these assays?
Peg3 promoter: 20; ABHD5-PLIN5 inh: 1; HIF-2a block: 2; KKLEB tox: 5; CF NFkB inh: 0; MITF TRPM1 inh: 0

Results for O=C(NCc1ccc(F)cc1)c1cc(C2CCCN(C(=O)c3ccc4ccccc4c3)C2)on1 (centres undefined) ?
Peg3 promoter: 18; ABHD5-PLIN5 inh: 5; HIF-2a block: 13; KKLEB tox: 2; CF NFkB inh: -3

Results for COc1cccc(C(=O)Nc2cc(NC(=O)c3cccs3)ccc2C)c1OC ?
Peg3 promoter: -20; ABHD5-PLIN5 inh: 6; HIF-2a block: -26; KKLEB tox: 5; CF NFkB inh: 23; MITF TRPM1 inh: -5

Results for CC(C)CCN(C(=O)Cc1ccc(Cl)c(Cl)c1)c1c(N)n(Cc2ccccc2)c(=O)[nH]c1=O ?
Peg3 promoter: 32; ABHD5-PLIN5 inh: -9; HIF-2a block: 16; KKLEB tox: -37; CF NFkB inh: 4; MITF TRPM1 inh: 81*

What do the screens show for `COc1ccc(C=CC(=O)c2ccc(OCc3ccccc3)c(OC)c2)cc1OC`?
Peg3 promoter: 30; ABHD5-PLIN5 inh: 11; HIF-2a block: 7; KKLEB tox: 2; CF NFkB inh: -22

What do the screens show for `CCOC(=O)c1cnc(-n2nc(C)cc2C)nc1NNc1nc(-c2ccccc2)cc(-c2ccccc2)n1`?
Peg3 promoter: 41; ABHD5-PLIN5 inh: -3; HIF-2a block: 18; KKLEB tox: 2; CF NFkB inh: 7; MITF TRPM1 inh: 62*

What do the screens show for `O=C(O)CCCc1ccc2c(c1)CCc1ccccc1-2`?
Peg3 promoter: 4; ABHD5-PLIN5 inh: 10; HIF-2a block: 68*; KKLEB tox: -2; CF NFkB inh: -24; MITF TRPM1 inh: 88*

How did CCCc1cnc(NCCNCC(O)COc2ccc(Cl)c(Cl)c2)nc1 (centres undefined) do in these assays?
Peg3 promoter: 107*; ABHD5-PLIN5 inh: 5; HIF-2a block: 5; KKLEB tox: -4; CF NFkB inh: 4; MITF TRPM1 inh: 40

What do the screens show for `N/C(=N\OC(=O)c1cccc2ccccc12)c1ccccn1`?
Peg3 promoter: 83*; ABHD5-PLIN5 inh: -11; HIF-2a block: -208; KKLEB tox: -17; CF NFkB inh: -7; MITF TRPM1 inh: -26

What do the screens show for `COc1ccc(C(=O)/C=C/C(=O)N(Cc2ccc(F)cc2)C(C(=O)NC2CCCCC2)c2ccncc2)c(O)c1` (centres undefined)?
Peg3 promoter: 14; ABHD5-PLIN5 inh: 0; HIF-2a block: 27; KKLEB tox: -26; CF NFkB inh: 6; MITF TRPM1 inh: 4

Results for COc1cc2nc(Nc3ccc(C)c(C)c3)nc(N)c2cc1OC ?
Peg3 promoter: 56*; ABHD5-PLIN5 inh: 10; HIF-2a block: -17; KKLEB tox: -29; CF NFkB inh: -27; MITF TRPM1 inh: 35

Results for COc1ccc(C2=Nn3c(nnc3-c3ccccn3)SC2)cc1OC ?
Peg3 promoter: 15; ABHD5-PLIN5 inh: -2; HIF-2a block: 15; KKLEB tox: -11; CF NFkB inh: 14; MITF TRPM1 inh: -13

Results for COc1ccc(NC(=O)C2CCN(C(=O)[C@@H]3Cc4ccccc4CN3C(=O)OC(C)(C)C)CC2)cc1 ?
Peg3 promoter: -29; ABHD5-PLIN5 inh: 3; HIF-2a block: -31; KKLEB tox: 7; CF NFkB inh: -6; MITF TRPM1 inh: -5

How did ON=C1c2ccccc2-c2ccc(Br)cc21 do in these assays?
Peg3 promoter: -109; ABHD5-PLIN5 inh: -16; HIF-2a block: -96; KKLEB tox: 6; CF NFkB inh: -3; MITF TRPM1 inh: 3

Results for CN(C)c1cc[n+](CC(=O)c2ccc(-c3ccccc3)cc2)cc1 ?
Peg3 promoter: 31; ABHD5-PLIN5 inh: 7; HIF-2a block: 7; KKLEB tox: -27; CF NFkB inh: 48; MITF TRPM1 inh: 70*

Results for CC(=O)NC(c1cccc(F)c1)c1nc(-c2cccc(C(C)C)c2)cs1 (centres undefined) ?
Peg3 promoter: 18; ABHD5-PLIN5 inh: -7; HIF-2a block: 2; KKLEB tox: 8; CF NFkB inh: -23
